# Source: PubChem BioAssay AID1159580 (chemical genetic matrix, 2015)
# The whole screen tested about 5,500 compounds, of which about 2,000 (36%) were called active. About 18% were inconclusive and are not listed. Some of the results follow. Unmarked numbers belong to inactive results. Rule as the data show it: active = normalized growth mostly below about 0.91 (no sharp cut-off); inconclusive = no clear call, values can overlap the other calls; inactive = mostly above about 0.92.
# Assay: chemical genetic growth profiling, strain panel (AID 1159580);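 also: tested at 20 µM; growth read once vehicle control cultures reached saturation at 30 °C; 1 = growth at the plate median or of vehicle wells; lower values mean less growth of the strain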
# Conditions: S. cerevisiae deletion strains, growth OD
smiles,measurement,setting,value
O=c1c(-c2cc(O)c(O)c(O)c2)coc2cc(O)c(O)c(O)c12,normalized growth,"locus YAL021C, strain ccr4, hits give low values",0.719 (active)
same,normalized growth,"locus YAL026C, strain drs2, hits give low values",0.876 (active)
same,normalized growth,"locus YAL030W, strain snc1, hits give low values",0.999
same,normalized growth,"locus YBL061C, strain skt5, hits give low values",0.94
same,normalized growth,"locus YBR009C, strain hhf1, hits give low values",0.975
same,normalized growth,"locus YBR021W, strain FUR4, hits give low values",1.03
same,normalized growth,"locus YBR023C, strain chs3, hits give low values",0.904 (active)
same,normalized growth,"locus YBR171W, strain sec66, hits give low values",0.991
same,normalized growth,"locus YBR229C, strain ROT2, hits give low values",0.812 (active)
same,normalized growth,"locus YBR231C, strain swc5, hits give low values",0.826 (active)
same,normalized growth,"locus YBR279W, strain paf1, hits give low values",0.97
same,normalized growth,"locus YCL011C, strain gbp2, hits give low values",0.979
same,normalized growth,"locus YCL016C, strain dcc1, hits give low values",0.99
same,normalized growth,"locus YCL029C, strain bik1, hits give low values",0.751 (active)
same,normalized growth,"locus YCL061C, strain MRC1, hits give low values",0.97
same,normalized growth,"locus YCL069W, strain vba3, hits give low values",0.996
same,normalized growth,"locus YCR088W, strain abp1, hits give low values",1.03
same,normalized growth,"locus YDL005C, strain med2, hits give low values",1.02
same,normalized growth,"locus YDL035C, strain GPR1, hits give low values",0.787 (active)
same,normalized growth,"locus YDL040C, strain nat1, hits give low values",1.02
same,normalized growth,"locus YDL074C, strain BRE1, hits give low values",0.698 (active)
same,normalized growth,"locus YDL101C, strain DUN1, hits give low values",0.462 (active)
same,normalized growth,"locus YDL134C, strain PPH21, hits give low values",0.777 (active)
same,normalized growth,"locus YDL185W, strain tfp1, hits give low values",0.944
same,normalized growth,"locus YDL192W, strain arf1, hits give low values",0.927
same,normalized growth,"locus YDR001C, strain nth1, hits give low values",1.01
same,normalized growth,"locus YDR069C, strain doa4, hits give low values",0.746 (active)
same,normalized growth,"locus YDR101C, strain arx1, hits give low values",0.918
same,normalized growth,"locus YDR137W, strain rgp1, hits give low values",0.716 (active)
same,normalized growth,"locus YDR159W, strain sac3, hits give low values",0.981
same,normalized growth,"locus YDR162C, strain NBP2, hits give low values",0.632 (active)
same,normalized growth,"locus YDR195W, strain ref2",0.993
same,normalized growth,"locus YDR297W, strain sur2, hits give low values",0.987
same,normalized growth,"locus YDR318W, strain mcm21, hits give low values",0.986
same,normalized growth,"locus YDR334W, strain swr1, hits give low values",0.879 (active)
same,normalized growth,"locus YDR335W, strain msn5, hits give low values",0.885 (active)
same,normalized growth,"locus YDR388W, hits give low values",0.983
same,normalized growth,"locus YDR392W, strain spt3, hits give low values",0.899
same,normalized growth,"locus YDR502C, strain sam2, hits give low values",0.931
same,normalized growth,"locus YEL003W, strain gim4, hits give low values",0.958
same,normalized growth,"locus YEL037C, strain rad23, hits give low values",0.937
same,normalized growth,"locus YEL061C, strain CIN8 (second series), hits give low values",1
same,normalized growth,"locus YEL061C, strain CIN8, hits give low values",0.878 (active)
same,normalized growth,"locus YER015W, strain faa2, hits give low values",0.919 (active)
same,normalized growth,"locus YER016W, strain bim1, hits give low values",1
same,normalized growth,"locus YER110C, hits give low values",1
same,normalized growth,"locus YER111C, strain swi4, hits give low values",0.731 (active)
same,normalized growth,"locus YER155C, strain BEM2 (second series), hits give low values",0.935
same,normalized growth,"locus YER155C, strain BEM2, hits give low values",0.991
same,normalized growth,"locus YER167W, strain BCK2, hits give low values",0.972
same,normalized growth,"locus YFR010W, strain ubp6, hits give low values",0.915
same,normalized growth,"locus YGL078C, strain dbp3, hits give low values",0.991
same,normalized growth,"locus YGL086W, strain mad1, hits give low values",0.923 (active)
same,normalized growth,"locus YGL167C, strain pmr1, hits give low values",1
same,normalized growth,"locus YGL173C, strain kem1, hits give low values",0.872 (active)
same,normalized growth,"locus YGL227W, strain vid30, hits give low values",1.05
same,normalized growth,"locus YGL240W, strain doc1, hits give low values",1.04
same,normalized growth,"locus YGL248W, strain PDE1, hits give low values",0.851 (active)
same,normalized growth,"locus YGL253W, strain hxk2, hits give low values",0.878 (active)
same,normalized growth,"locus YGR078C, strain PAC10, hits give low values",0.817 (active)
same,normalized growth,"locus YGR135W, strain pre9, hits give low values",0.917
same,normalized growth,"locus YGR229C, strain SMI1, hits give low values",0.328 (active)
same,normalized growth,"locus YGR252W, strain gcn5, hits give low values",0.853
same,normalized growth,"locus YHR013C, strain ard1, hits give low values",0.88
same,normalized growth,"locus YHR027C, strain rpn1, hits give low values",0.893 (active)
same,normalized growth,"locus YHR030C, strain SLT2, hits give low values",0.952
same,normalized growth,"locus YHR079C, strain IRE1 (second series), hits give low values",0.922 (active)
same,normalized growth,"locus YHR094C, strain hxt1, hits give low values",1.01
same,normalized growth,"locus YHR129C, strain ARP1, hits give low values",0.869 (active)
same,normalized growth,"locus YHR142W, strain chs7, hits give low values",0.808 (active)
same,normalized growth,"locus YHR200W, strain rpn10, hits give low values",0.957
same,normalized growth,"locus YIL066C, strain RNR3, hits give low values",0.774 (active)
same,normalized growth,"locus YIL073C, strain SPO22, hits give low values",0.686
same,normalized growth,"locus YIL125W, strain kgd1, hits give low values",1
same,normalized growth,"locus YIR030C, strain dcg1, hits give low values",1
same,normalized growth,"locus YJL092W, strain hpr5, hits give low values",1.01
same,normalized growth,"locus YJL095W, strain BCK1 (second series), hits give low values",0.986
same,normalized growth,"locus YJL095W, strain BCK1, hits give low values",0.331 (active)
same,normalized growth,"locus YJL115W, strain asf1, hits give low values",1.01
same,normalized growth,"locus YJL129C, strain trk1, hits give low values",1.03
same,normalized growth,"locus YJL134W, strain LCB3, hits give low values",0.943
same,normalized growth,"locus YJL154C, strain vps35, hits give low values",1.01
same,normalized growth,"locus YJL164C, strain tpk1, hits give low values",0.949
same,normalized growth,"locus YJL166W, strain qcr8, hits give low values",0.921
same,normalized growth,"locus YJL168C, strain set2, hits give low values",0.982
same,normalized growth,"locus YJL187C, strain SWE1 (second series), hits give low values",0.282 (active)
